In PubChem BioAssay one finds growth inhibition, inhibition and outcome data, which are given here for 20 molecules.

A number with no mark means an inactive call. For some of these results: Entries with a potency or affinity are not part of this list. Active and inactive are the calls of the source. Unless noted, no rule for the calls is given here.

Broadly, the inhibition is the change of the read-out against control, counted positive when it falls.

Test [1] can be described thus: antimalarial activity against Dd2 strain (AID 2302;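 active = growth inhibition above 50% at the single 2 µM test dose, taken to imply half-maximal potency below 2 µM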;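 also: 0% = DMSO untreated growth and 100% = chloroquine plus artemisinin killed control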). The settings on record: P. falciparum Dd2 in RBCs, LDH growth readout, 72 h; at 2 µM; stronger effect = higher value.
Test [2] is described as follows: HepG2 cytotoxicity, primary screen, cytotoxicity control for P. falciparum antimalarial project, cell-based, ATP luminescence (AID 2303;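 active = inhibition above 50%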;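 also: 0% = DMSO wells and 100% = digitonin-killed cells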). The note with it: HepG2 viability, 24-48 h, at 10 µM, stronger effect = higher value.
Test [3] addresses L-lactate dehydrogenase (Plasmodium falciparum (isolate CDC / Honduras)) (UniProt Q27743). In words: PfLDH activity inhibition – cell lysate, 3D7 strain, counter-screen for P. falciparum growth inhibition project (AID 2304).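 Also: 0% = vehicle and 100% = reference inhibitor.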 The settings on record: P. falciparum 3D7 crude extract, LDH APAD/NBT absorbance; at 2 µM; stronger effect = higher value.
Test [4] is described as follows: inhibition of 3D7 malaria parasite growth – strain 3D7 (AID 2306).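 Also: 0% = DMSO wells and 100% = chloroquine plus artemisinin control wells.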 The settings on record: P. falciparum 3D7 erythrocytic growth, LDH absorbance, 72 h; at 2 µM; stronger effect = higher value.
The target in test [5] is Calcium-dependent protein kinase 1 (Plasmodium falciparum (isolate 3D7)) (UniProt P62344). In words: PfCDPK1 kinase inhibitors, biochemical, TCAMS library (AID 1159585; cut-off not given, nearly all actives have IC50 up to about 0.98 µM;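 also: inhibitors leave more ATP so luminescence rises with inhibition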). The settings on record: recombinant PfCDPK1, Kinase-Glo ATP depletion luminescence. (Kinase-Glo reads ATP consumption through a luciferase reaction.)
The target in test [6] is Plasmodium falciparum protein kinase 6 (PK6, PF3D7_1337100) (UniProt Q8IDW1). In words: PfPK6 kinase inhibitors, biochemical, TCAMS library (AID 1159586). The settings on record: recombinant PfPK6, Kinase-Glo ATP depletion luminescence.
Test [7] addresses Protein kinase 7 (PK7), Plasmodium falciparum 3D7 (PF3D7_0213400) (UniProt Q7YTF7). As to the kind of experiment: inhibition of Plasmodium PK7 catalytic activity – biochemical, TCAMS antimalarial set, Kinase-Glo luminescence (AID 1159587). The settings on record: recombinant PfPK7, Kinase-Glo ATP depletion luminescence.
For test [8], the target named is Calcium-dependent protein kinase 4 (Plasmodium falciparum (isolate 3D7)) (UniProt Q8IBS5). In words: PfCDPK4 kinase inhibitors, biochemical, TCAMS library (AID 1159588; cut-off not given, nearly all actives have IC50 up to about 0.91 µM). The note with it: recombinant PfCDPK4, Kinase-Glo ATP depletion luminescence.
Sequence of Calcium-dependent protein kinase 4 (Plasmodium falciparum (isolate 3D7)) (Q8IBS5 whole entry, looked up): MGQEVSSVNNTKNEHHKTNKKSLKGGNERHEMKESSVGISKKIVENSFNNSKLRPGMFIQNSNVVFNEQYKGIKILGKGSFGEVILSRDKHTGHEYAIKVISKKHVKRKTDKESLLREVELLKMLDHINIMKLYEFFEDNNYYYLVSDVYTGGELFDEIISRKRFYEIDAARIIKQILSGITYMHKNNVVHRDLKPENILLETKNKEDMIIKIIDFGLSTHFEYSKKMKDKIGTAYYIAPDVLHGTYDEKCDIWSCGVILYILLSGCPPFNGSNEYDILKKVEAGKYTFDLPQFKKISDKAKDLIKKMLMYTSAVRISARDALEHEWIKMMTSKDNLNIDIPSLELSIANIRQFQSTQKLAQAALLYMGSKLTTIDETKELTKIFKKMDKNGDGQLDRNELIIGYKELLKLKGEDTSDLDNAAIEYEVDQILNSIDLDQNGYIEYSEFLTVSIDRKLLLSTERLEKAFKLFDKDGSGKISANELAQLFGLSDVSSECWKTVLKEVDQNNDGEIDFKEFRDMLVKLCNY

Sequence of L-lactate dehydrogenase (Plasmodium falciparum (isolate CDC / Honduras)) (Q27743 whole entry, looked up): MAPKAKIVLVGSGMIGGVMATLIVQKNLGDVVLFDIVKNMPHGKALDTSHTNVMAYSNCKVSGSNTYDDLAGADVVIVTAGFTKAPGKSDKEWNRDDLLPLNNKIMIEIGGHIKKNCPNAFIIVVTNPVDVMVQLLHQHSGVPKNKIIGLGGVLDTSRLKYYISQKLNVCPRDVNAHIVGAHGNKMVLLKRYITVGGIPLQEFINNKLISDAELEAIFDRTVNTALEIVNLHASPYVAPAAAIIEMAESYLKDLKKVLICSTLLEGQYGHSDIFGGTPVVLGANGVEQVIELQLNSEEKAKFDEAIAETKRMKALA
Sequence of Plasmodium falciparum protein kinase 6 (PK6, PF3D7_1337100) (Q8IDW1 1-305): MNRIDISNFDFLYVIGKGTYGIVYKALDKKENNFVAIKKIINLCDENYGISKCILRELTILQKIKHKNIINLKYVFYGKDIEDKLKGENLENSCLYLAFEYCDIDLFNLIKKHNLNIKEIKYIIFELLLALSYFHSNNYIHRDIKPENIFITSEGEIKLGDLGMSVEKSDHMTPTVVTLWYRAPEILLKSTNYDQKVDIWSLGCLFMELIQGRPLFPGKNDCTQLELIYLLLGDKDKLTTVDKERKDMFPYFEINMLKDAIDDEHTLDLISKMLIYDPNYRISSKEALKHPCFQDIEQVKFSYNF
Sequence of Calcium-dependent protein kinase 1 (Plasmodium falciparum (isolate 3D7)) (P62344 whole entry, looked up): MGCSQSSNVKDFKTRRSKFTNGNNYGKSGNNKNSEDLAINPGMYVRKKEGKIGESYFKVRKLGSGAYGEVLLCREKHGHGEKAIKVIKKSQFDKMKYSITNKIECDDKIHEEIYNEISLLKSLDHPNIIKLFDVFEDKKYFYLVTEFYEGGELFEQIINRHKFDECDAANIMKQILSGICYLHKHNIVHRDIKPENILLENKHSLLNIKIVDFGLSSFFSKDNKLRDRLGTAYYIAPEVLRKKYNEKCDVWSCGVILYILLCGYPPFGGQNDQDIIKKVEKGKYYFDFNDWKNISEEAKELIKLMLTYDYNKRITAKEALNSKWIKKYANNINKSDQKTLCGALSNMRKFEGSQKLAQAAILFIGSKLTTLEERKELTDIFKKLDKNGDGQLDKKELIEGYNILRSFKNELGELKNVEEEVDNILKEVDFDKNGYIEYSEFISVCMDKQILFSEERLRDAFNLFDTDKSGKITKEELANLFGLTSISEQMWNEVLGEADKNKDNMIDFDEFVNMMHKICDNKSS
Sequence of Protein kinase 7 (PK7), Plasmodium falciparum 3D7 (PF3D7_0213400) (Q7YTF7 1-343): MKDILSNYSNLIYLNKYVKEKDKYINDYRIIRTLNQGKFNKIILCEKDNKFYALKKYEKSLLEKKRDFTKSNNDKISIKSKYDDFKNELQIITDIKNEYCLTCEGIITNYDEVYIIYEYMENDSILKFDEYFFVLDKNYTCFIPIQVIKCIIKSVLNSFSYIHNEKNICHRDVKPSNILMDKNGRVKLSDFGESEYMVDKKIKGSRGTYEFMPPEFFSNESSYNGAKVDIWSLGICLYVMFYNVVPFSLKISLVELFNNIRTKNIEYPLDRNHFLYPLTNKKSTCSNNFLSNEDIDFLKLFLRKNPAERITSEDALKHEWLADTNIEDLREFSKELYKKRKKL

Consider `CC1CN(c2cc(=O)n(Cc3ccc(NC(=O)Nc4ccc(-c5ccccc5)cc4)cc3)cn2)CC(C)N1` (stereo not given), for which the growth inhibition was 20% in test [1] and 87% (active) in test [4]. For the same molecule, the inhibition in test [2] was 0%; in test [3], -1%. Further, the outcome in test [5], in test [6], in test [7] and in test [8] was inactive.
On to `CC(C)CCN1CCC(Oc2cccc(NC(=O)c3ccc(C(F)(F)F)cc3)c2)CC1`, for which the figures for the growth inhibition in test [1] and in test [4] were 6% and 98% (active), respectively. Further, the inhibition is 39% in test [2] and -2% in test [3]. Moreover, the result in test [5], in test [6], in test [7] and in test [8] was inactive.
`CCc1ccc(S(=O)(=O)Nc2cccc(CCN3CCC(N4CCCCC4)CC3)c2)cc1`: the growth inhibition was 20% in test [1] and 101% (active) in test [4]. In addition, the inhibition in test [2] was 21%; in test [3] it was -4%. For the same molecule, the result in test [5], in test [6], in test [7] and in test [8] was inactive.
Consider `O=C(NCC1CC1)C1CCN(C(c2ccccc2)c2ccc(Cl)c(Cl)c2)CC1` (stereo not given), for which the growth inhibition in test [1] is 96% (active); in test [4] it was 97% (active). The figures for the inhibition in test [2] and in test [3] were 7% and -1%, respectively. Moreover, the result in test [5], in test [6], in test [7] and in test [8] was inactive.
`CC(C)[C@H](NC(=O)c1ccc(O)c(-c2ccc(Cl)c(Cl)c2)c1)C(=O)NCCN1CCCCC1`: the growth inhibition in test [1] was 98% (active); in test [4], 99% (active). Besides, the inhibition was -6% in test [2] and -4% in test [3]. The outcome in test [5], in test [6], in test [7] and in test [8] was inactive.
With `COCCn1c(C)nc2ccccc2c1=O`, the figures for the growth inhibition in test [1] and in test [4] were 67% (active) and 89% (active), respectively. Moreover, the inhibition in test [2] and in test [3] was -3% throughout. In addition, the result in test [5], in test [6], in test [7] and in test [8] was inactive.
Regarding `Cn1cccc1C(=O)NCC(CCNc1cc(=O)c2ccccc2[nH]1)NCc1cc(Br)cc(Br)c1` (stereo not given), the growth inhibition in test [1] was 52% (active); in test [4], 92% (active). Moreover, the results for the inhibition in test [2] and in test [3] were -3% and -2%, respectively. Also, the result in test [5], in test [6], in test [7] and in test [8] was inactive.
Take `CCC[C@@H]([C@@H](CC1CCC(C)CC1)C(=O)N[C@@H](CCCCNC(=O)c1ccccn1)C(=O)Nc1nccs1)N(O)C=O` (stereo not given in full): the figures for the growth inhibition in test [1] and in test [4] were 79% (active) and 101% (active), respectively. Besides, the inhibition was 25% in test [2] and -1% in test [3]. For the same molecule, the result in test [5], in test [6], in test [7] and in test [8] was inactive.
As for `CCSc1ccccc1CON1C(N)=NC(N)=NC1(C)C`, the values for the growth inhibition in test [1] and in test [4] were 10% and 96% (active), respectively. For the same molecule, the inhibition was 62% (active) in test [2] and -3% in test [3]. Moreover, the outcome in test [5], in test [6], in test [7] and in test [8] was inactive.
On to `COc1ccc(-c2cccc(NC(=O)c3ccc(F)cc3)c2)cc1CN1CCCN(C)CC1`, for which the growth inhibition was 35% in test [1] and 101% (active) in test [4]. Also, the inhibition in test [2] was 26%; in test [3] it was 2%. The outcome in test [5], in test [6], in test [7] and in test [8] was inactive.
On to `CN(C)CCCN1CCN(C(=O)c2cccc(-c3noc(C(F)(F)F)n3)c2)CC1`, for which the growth inhibition is 60% (active) in test [1] and 92% (active) in test [4]. The figures for the inhibition in test [2] and in test [3] were -7% and -4%, respectively. Further, the outcome in test [5], in test [6], in test [7] and in test [8] was inactive.
As for `Clc1ccccc1/C=C/c1cncnc1Nc1ccc2nc(Cc3ccccc3)[nH]c2c1`, the figures for the growth inhibition in test [1] and in test [4] were 26% and 96% (active), respectively. Also, the inhibition is 4% in test [2] and -1% in test [3]. Further, the outcome in test [5], in test [6], in test [7] and in test [8] was inactive.
Consider `CCCCCCCCCCNCC(O)c1ccc(O)c(C(=O)OC)c1` (stereo not given), for which the growth inhibition in test [1] and in test [4] was 97% (active) in each case. Besides, the inhibition is 3% in test [2] and -7% in test [3]. Besides, the result in test [5], in test [6], in test [7] and in test [8] was inactive.
Regarding `NC1CCN(CCNCc2cccc(-c3ccc(-c4nc5ccc(F)cc5[nH]4)cc3)c2)C1` (stereo not given), the growth inhibition was 4% in test [1] and 99% (active) in test [4]. Besides, the inhibition in test [2] was 8%; in test [3], 2%. The outcome in test [5], in test [6], in test [7] and in test [8] was inactive.
Regarding `COc1cc(NC(=O)C(c2ccc(Cl)cc2)C(C)C)cc(OC)c1` (stereo not given), the results for the growth inhibition in test [1] and in test [4] were 98% (active) and 99% (active), respectively. Besides, the inhibition in test [2] is 5%; in test [3], -3%. In addition, the outcome in test [5], in test [6], in test [7] and in test [8] was inactive.
As to `O=S(=O)(c1c(Cl)cccc1Cl)N1CCCCC(c2ccc(C(F)(F)F)cc2)=N1`, the growth inhibition in test [1] is 98% (active); in test [4] it was 99% (active). Moreover, the inhibition is 11% in test [2] and -2% in test [3]. The outcome in test [5], in test [6], in test [7] and in test [8] was inactive.
`CC(C)C1C(O)=C(c2ccc3ccccc3c2)C(=O)N1CC1CCCCC1` (stereo not given): the growth inhibition in test [1] was 43%; in test [4], 84% (active). Besides, the inhibition is 11% in test [2] and -3% in test [3]. The result in test [5], in test [6], in test [7] and in test [8] was inactive.
Turning to `O=C(Nc1cccc(CN2CCCN(Cc3ccc(F)cc3)CC2)c1)c1ccc(Cl)c(Cl)c1`, the growth inhibition in test [1] is 17%; in test [4], 95% (active). In addition, the figures for the inhibition in test [2] and in test [3] were 27% and 7%, respectively. Further, the result in test [5], in test [6], in test [7] and in test [8] was inactive.
As to `Cc1ccccc1C1CCN(C2CCC(NC(=O)/C=C/c3c[nH]c4ccccc34)CC2)CC1` (stereo not given), the results for the growth inhibition in test [1] and in test [4] were 51% (active) and 100% (active), respectively. Also, the inhibition in test [2] was 30%; in test [3] it was 2%. The outcome in test [5], in test [6], in test [7] and in test [8] was inactive.
Regarding `CC(Nc1ccnc2cc(Cl)ccc12)c1ccc(S(N)(=O)=O)cc1` (stereo not given), the values for the growth inhibition in test [1] and in test [4] were 21% and 96% (active), respectively. In addition, the values for the inhibition in test [2] and in test [3] were 5% and 3%, respectively. For the same molecule, the result in test [5], in test [6], in test [7] and in test [8] was inactive.
